We go through eight compounds from PubChem BioAssay (Tox21).

Test [1] in a line: Nuclear factor erythroid 2-related factor 2/antioxidant responsive element (Nrf2/ARE) small molecule agonists: qHTS cell viability counter screen in human keratinocytes (AID 1919968; active = well fitted curve in the direction sought with a large enough effect in the repeat runs; an effect the other way counts as inactive or inconclusive; note: nearly all actives have a fitted effect of over 55% in size; note: potency is the fitted concentration of half-maximal effect). An outline of the steps:
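Cytotoxicity was multiplexed with the Nrf2/ARE luciferase assay in the same wells. Stably transfected HaCaT keratinocytes were treated with test compounds for 23 h at 37 C. Cell viability was then measured by CellTiter-Fluor fluorescence.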
A general note: In qHTS, concentration-response curves come from the screen itself.

Test [2] addresses Gonadotropin-releasing hormone receptor (Homo sapiens) (UniProt P30968). Nature of the test: Human gonadotropin-releasing hormone receptor (GnRHR) small molecule agonists, calcium flux assay in GnRHR-HEK293 cells (AID 1920063). Note: nearly all actives have a fitted effect of over 35% in size. An outline of the steps:
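Agonist activity was measured as intracellular calcium flux in HEK293 cells engineered to stably express human GnRHR. After dye loading for 1 hour at 37 C, compounds in DMSO were added and fluorescence was followed for 3 minutes.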

Test [3] has as its target KiSS-1 receptor (Homo sapiens) (UniProt Q969F8). Briefly: Human kisspeptin (KISS1R) small molecule agonists, calcium flux assay in KISS1R-HEK293 cells (AID 1920064; active = well fitted curve in the direction sought with a large enough effect in the repeat runs; an effect the other way counts as inactive or inconclusive). An outline of the steps:
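Agonist activity is monitored as intracellular calcium rise in engineered HEK293 cells carrying human KISS1R. Cells are dye-loaded for 1 h at 37 C before compound addition, and fluorescence is recorded for 3 min.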

Test [4] in a line: G protein-coupled receptor (GPCR) small molecule agonists, calcium flux assay: HEK293 wild type cell line counter screen (AID 1920065). The essentials:
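Seed cells, incubate 18 h (37 C, 5% CO2); add calcium dye, 1 h at 37 C; pin-transfer compounds, ATP control or DMSO; read fluorescence 480/540 nm each second for 3 min.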

The nature of test [5]: p53 small molecule agonists, cell-based qHTS assay with human liver microsomes (AID 1963577). The essentials: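 p53RE-bla reporter cells were pre-incubated 5 h at 37 C, then treated with compounds plus human liver microsomes (0.5 mg/mL final) and NADPH (0.5 mg/mL final) for 16 h at 37 C. Beta-lactamase activity was read by LiveBLAzer fluorescence after 2 h at room temperature.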

A short description of test [6]: p53 small molecule agonists, cell-based qHTS assay with rat liver microsomes (AID 1963578). The essentials:
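p53RE-bla cells were exposed to compounds together with rat liver microsomes (0.5 mg/mL final) and NADPH (0.5 mg/mL final) for 16 h at 37 C, then read by LiveBLAzer beta-lactamase fluorescence after 2 h at room temperature.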

The nature of test [7]: p53 small molecule agonists, cell-based qHTS assay with human liver microsomes: qHTS cell viability counter screen (AID 1963579). Note: nearly all actives have a fitted effect of over 45% in size. The essentials:
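p53RE-bla cells (4,000/well) were pre-incubated 5 h at 37 C, then given compounds in DMSO plus human liver microsomes (0.5 mg/mL final) and NADPH (0.5 mg/mL final) for 16 h at 37 C. Viability was read by CellTiter-Glo luminescence.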

A short description of test [8]: p53 small molecule agonists, cell-based qHTS assay with rat liver microsomes: qHTS cell viability counter screen (AID 1963580). Note: nearly all actives have a fitted effect of over 45% in size. The essentials:
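Cytotoxicity counter screen: intracellular ATP measured by CellTiter-Glo luminescence in the same wells as the beta-lactamase reporter read, on HCT-116 p53RE-bla cells exposed 16 h at 37 C to compounds with rat liver microsomes and NADPH, each 0.5 mg/mL final.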

Test [9] is described as follows: p53 small molecule agonists, cell-based qHTS assay: qHTS cell viability counter screen (AID 1963581). Note: nearly all actives have a fitted effect of over 45% in size. An outline of the steps: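 Viability was counter-screened in parallel with the p53 agonist reporter by measuring intracellular ATP luminescence in the same HCT-116 p53RE-bla wells after 16 h compound treatment at 37 C.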
A short description of test [10]: p53 small molecule agonists, cell-based qHTS assay (AID 1963582; active = well fitted activation curve with a large enough effect in the signal ratio in the repeat runs, not every such curve was filed as active; the % refers to the signal ratio). An outline of the steps:
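Cells carrying a p53-responsive bla reporter are treated with test compounds for 16 h at 37 C; beta-lactamase activity is then detected with LiveBLAzer B/G FRET substrate after 2 h at room temperature.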

The target in test [11] is 5-hydroxytryptamine receptor 2A (Homo sapiens) (UniProt P28223). Nature of the test: 5-hydroxytryptamine receptor 2A (HTR2A) small molecule agonists, cell-based qHTS assay (AID 1963587). Note: nearly all actives have a fitted effect of over 30% in size. Note: potency is the fitted concentration of half-maximal effect. The essentials:
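CHO cells stably expressing human HTR2A, plated 18 h, loaded with calcium dye 1 h at 37 C. Agonist mode: compounds added and intracellular calcium fluorescence recorded kinetically for 2 min at 1 sec intervals.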

For test [12], the target named is Muscarinic acetylcholine receptor M1 (Homo sapiens) (UniProt P11229). Briefly: Cholinergic receptor muscarinic 1 (CHRM1) small molecule antagonists, cell-based qHTS assay (AID 1963588). Note: nearly all actives have a fitted effect of over 40% in size. The essentials: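 Compounds were tested at 15 concentrations in three independent runs. Dye-loaded CHRM1-CHO cells were exposed 5 min at room temperature before stimulation by acetylcholine added at 50nM. Intracellular calcium was read kinetically on FDSS for 3 min.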
Chain of Muscarinic acetylcholine receptor M1 (Homo sapiens) (P11229 whole entry, looked up): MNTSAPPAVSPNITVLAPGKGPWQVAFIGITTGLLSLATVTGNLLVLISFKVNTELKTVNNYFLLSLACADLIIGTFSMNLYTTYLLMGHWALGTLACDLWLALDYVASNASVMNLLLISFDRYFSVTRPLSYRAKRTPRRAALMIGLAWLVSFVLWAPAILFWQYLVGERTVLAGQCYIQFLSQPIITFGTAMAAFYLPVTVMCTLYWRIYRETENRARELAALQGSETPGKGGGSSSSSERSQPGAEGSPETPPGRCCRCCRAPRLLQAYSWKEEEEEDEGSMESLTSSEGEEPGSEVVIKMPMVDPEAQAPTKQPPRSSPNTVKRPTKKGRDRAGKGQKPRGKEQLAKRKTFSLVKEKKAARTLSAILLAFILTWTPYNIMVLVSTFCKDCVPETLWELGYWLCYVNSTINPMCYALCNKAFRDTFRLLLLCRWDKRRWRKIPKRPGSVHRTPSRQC

Test [13] has the same target. Nature of the test: Cholinergic receptor muscarinic 1 (CHRM1) small molecule agonists, cell-based qHTS assay (AID 1963589). Note: nearly all actives have a fitted effect of over 35% in size. The essentials: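 Cells were plated and incubated 18 h at 37 C/5% CO2, loaded with calcium dye for 1 h at 37 C, then treated with compounds in DMSO. Fluorescence was recorded kinetically at 1 sec intervals.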
A short description of test [14]: cAMP Responsive Elements (CRE) small molecule agonists, cell-based qHTS assay (AID 1963590). An outline of the steps: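 Cells carrying a CRE-driven beta-lactamase reporter (HEK 293T) are seeded, incubated overnight (18 h), and treated with test compounds for 3 h at 37 C; reporter activity is then detected with a FRET substrate after 2 h at room temperature.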
The nature of test [15]: cAMP Responsive Elements (CRE) small molecule antagonists, cell-based qHTS assay (AID 1963591; active = well fitted inhibition curve with a large enough effect in the signal ratio in the repeat runs, not every such curve was filed as active; the % refers to the signal ratio; note: potency is the fitted concentration of half-maximal effect). The essentials: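 Cells (CRE-bla HEK 293T, DMEM with 10% dialyzed FBS and 25 mM HEPES) are seeded and incubated 18 h. Compounds are added with NKH477 agonist at 0.25 uM final for 3 h, then FRET substrate for 2 h.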
Test [16] has as its target Beta-2 adrenergic receptor (Homo sapiens) (UniProt P07550). Briefly: Adrenergic beta2 receptor (ADRB2) small molecule antagonists, cell-based qHTS assay (AID 1963592). Note: series mostly up to about 92 µM; nearly all actives have a fitted effect of over 50% in size. An outline of the steps:
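Assay format: CHO-ADRB2 cells, 18-20hr seeding at 37C/5% CO2, then compound plus 1nM isoproterenol agonist mix for 0.5hr RT. Homogeneous time-resolved fluorescence cAMP detection after 1hr, expressed as 665/615 nm ratio.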

The target is the same in test [17]. Briefly: Adrenergic beta2 receptor (ADRB2) small molecule agonists, cell-based qHTS assay (AID 1963593).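 Note: CHO cells stably overexpressing human ADRB2.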 An outline of the steps: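 CHO cells stably over-expressing ADRB2 were plated overnight at 37C, then dosed with compounds plus a stimulation mix containing 100uM IBMX and 25uM Ro-20-1724 for 0.5hr at room temperature. cAMP was measured by HTRF competition, 1hr.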

Test [18] addresses D(2) dopamine receptor (Homo sapiens) (UniProt P14416). Nature of the test: Dopamine D2 receptor (DRD2) small molecule agonists, cell-based qHTS assay (AID 1963594). Note: nearly all actives have a fitted effect of over 35% in size. The essentials: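 HEK293 cells stably expressing human DRD2, pre-treated with PDE inhibitor Ro20-1724 (0.1 mM final) and compound 10 min at room temperature, then stimulated with NKH477 (200nM […]) for 30 min. cAMP read by HTRF (665/620 nm).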

The target is the same in test [19]. Nature of the test: Dopamine D2 receptor (DRD2) small molecule antagonists, cell-based qHTS assay (AID 1963595; active = well fitted inhibition curve with a large enough effect in the signal ratio in the repeat runs, with a control signal flat; the % refers to the signal ratio). The essentials: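 Antagonist mode in DRD2-HEK293 cells: after compound addition with 0.1 mM Ro20-1724, cells received quinpirole (12 nM) and NKH477 (200 nM) for 30 min at room temperature; HTRF cAMP read after 1 h detection.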
Test [20] concerns the target 5-hydroxytryptamine receptor 2A (Homo sapiens) (UniProt P28223). Nature of the test: 5-hydroxytryptamine receptor 2A (HTR2A) small molecule antagonists, cell-based qHTS assay (AID 1963586). Note: nearly all actives have a fitted effect of over 45% in size. The essentials: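 CHO cells stably expressing human HTR2A were plated for 18 h at 37 C, then loaded with calcium dye for 1 h. Compounds were preincubated 5 min at room temperature before DOI (4 nM solution) was added. Kinetic fluorescence was read for 3 min.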

Unmarked numbers belong to inactive results. Inconclusive results are not listed. Calls of active or inactive are those of the source. Unless noted, calls come from the whole dose curve.

Chain of Gonadotropin-releasing hormone receptor (Homo sapiens) (P30968 whole entry, looked up): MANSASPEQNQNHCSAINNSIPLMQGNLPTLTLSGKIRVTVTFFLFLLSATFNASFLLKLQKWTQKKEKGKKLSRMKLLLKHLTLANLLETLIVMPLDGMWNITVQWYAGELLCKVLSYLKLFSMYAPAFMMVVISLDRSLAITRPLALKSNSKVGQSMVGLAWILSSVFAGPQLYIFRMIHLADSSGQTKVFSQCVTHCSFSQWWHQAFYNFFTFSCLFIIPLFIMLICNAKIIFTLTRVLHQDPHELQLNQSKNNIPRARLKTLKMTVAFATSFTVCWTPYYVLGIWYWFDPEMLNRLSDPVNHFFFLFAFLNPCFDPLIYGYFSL
Chain of 5-hydroxytryptamine receptor 2A (Homo sapiens) (P28223 whole entry, looked up): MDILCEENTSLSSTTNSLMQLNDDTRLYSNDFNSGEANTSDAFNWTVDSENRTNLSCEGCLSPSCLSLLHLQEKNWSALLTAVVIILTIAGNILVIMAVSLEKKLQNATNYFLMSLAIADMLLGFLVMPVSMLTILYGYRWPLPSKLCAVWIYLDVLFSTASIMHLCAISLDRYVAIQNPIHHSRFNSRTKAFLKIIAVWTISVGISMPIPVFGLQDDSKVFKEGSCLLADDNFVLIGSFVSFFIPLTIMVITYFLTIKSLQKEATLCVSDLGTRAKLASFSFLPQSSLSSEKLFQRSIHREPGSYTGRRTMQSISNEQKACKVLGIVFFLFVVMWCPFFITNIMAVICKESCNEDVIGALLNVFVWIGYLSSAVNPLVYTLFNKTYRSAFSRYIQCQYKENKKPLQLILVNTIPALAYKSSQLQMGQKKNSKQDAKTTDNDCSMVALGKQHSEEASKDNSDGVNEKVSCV
Chain of KiSS-1 receptor (Homo sapiens) (Q969F8 whole entry, looked up): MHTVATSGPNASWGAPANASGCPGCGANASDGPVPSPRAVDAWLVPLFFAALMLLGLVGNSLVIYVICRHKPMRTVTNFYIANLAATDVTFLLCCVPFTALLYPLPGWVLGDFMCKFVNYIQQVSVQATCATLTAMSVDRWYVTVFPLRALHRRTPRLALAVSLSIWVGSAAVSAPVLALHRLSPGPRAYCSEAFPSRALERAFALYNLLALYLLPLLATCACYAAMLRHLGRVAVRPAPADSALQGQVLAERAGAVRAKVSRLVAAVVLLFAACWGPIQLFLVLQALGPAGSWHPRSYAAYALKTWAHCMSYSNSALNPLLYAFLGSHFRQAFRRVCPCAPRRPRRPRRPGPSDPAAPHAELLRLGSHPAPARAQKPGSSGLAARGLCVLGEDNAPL
Chain of D(2) dopamine receptor (Homo sapiens) (P14416 whole entry, looked up): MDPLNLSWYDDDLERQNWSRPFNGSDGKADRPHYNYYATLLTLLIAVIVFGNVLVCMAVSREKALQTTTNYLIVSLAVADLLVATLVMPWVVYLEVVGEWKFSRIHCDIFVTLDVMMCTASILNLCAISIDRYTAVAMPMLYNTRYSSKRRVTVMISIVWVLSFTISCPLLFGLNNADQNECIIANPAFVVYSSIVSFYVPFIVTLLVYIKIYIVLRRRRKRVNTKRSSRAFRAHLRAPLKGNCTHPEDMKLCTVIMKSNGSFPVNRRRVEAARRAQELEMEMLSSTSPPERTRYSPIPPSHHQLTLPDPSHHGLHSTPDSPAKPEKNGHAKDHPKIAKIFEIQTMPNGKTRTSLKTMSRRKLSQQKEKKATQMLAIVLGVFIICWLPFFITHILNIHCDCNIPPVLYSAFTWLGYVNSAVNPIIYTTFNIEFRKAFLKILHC
Chain of Beta-2 adrenergic receptor (Homo sapiens) (P07550 whole entry, looked up): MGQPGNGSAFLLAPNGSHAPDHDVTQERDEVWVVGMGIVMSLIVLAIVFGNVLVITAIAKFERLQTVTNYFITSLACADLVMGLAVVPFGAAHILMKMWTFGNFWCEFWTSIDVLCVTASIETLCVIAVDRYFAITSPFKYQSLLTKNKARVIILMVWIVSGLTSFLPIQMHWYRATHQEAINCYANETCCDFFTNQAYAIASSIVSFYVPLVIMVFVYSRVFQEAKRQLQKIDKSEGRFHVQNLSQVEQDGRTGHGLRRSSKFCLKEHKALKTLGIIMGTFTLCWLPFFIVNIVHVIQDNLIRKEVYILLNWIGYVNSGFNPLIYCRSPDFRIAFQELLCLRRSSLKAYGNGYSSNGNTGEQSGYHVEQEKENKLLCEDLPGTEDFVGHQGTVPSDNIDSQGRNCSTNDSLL

For the compound `CCCCCC`, the Potency entry in test [1], in [2], in test [3], in test [4], in test [5] and in test [6] was “inactive” each time. The Potency entry in test [7], in [8], in [9], in test [10], in test [11] and in [12] was “inactive” throughout. Besides, the Potency entry in test [13], in test [14], in test [15], in test [16], in test [17] and in [18] was “inactive” throughout. Also, the Potency result in [19] is “inactive”.

On to `S=c1nccc[nH]1`, for which the Potency result in test [1], in [2], in [3], in test [4], in test [5] and in [6] was “inactive” throughout. The Potency result in test [7], in test [8], in [9], in test [10], in test [20] and in test [11] was “inactive” in each case. Also, the Potency result in test [13], in [15], in test [16], in test [18] and in [19] was “inactive” in each case.

On to `CCCCC(CC)COCCCN` (stereo not given), for which the Potency result in test [1], in [2], in test [3], in test [4], in test [5] and in test [6] was “inactive” throughout. For the same compound, the Potency entry in test [7], in test [8], in test [9], in [10], in test [20] and in test [12] was “inactive” each time. In addition, the Potency result in [15], in test [17], in test [18] and in test [19] was “inactive” throughout. Further, the Potency in [11] is 17.2 µM (active).

With `O=C(Oc1cccc2cccnc12)c1ccccc1`, the Potency is 2.98 µM (active) in test [1] and 23.7 µM (active) in [15]. Further, the Potency entry in [2], in test [3], in test [4], in test [5], in test [6] and in test [7] was “inactive” each time. The Potency result in test [8], in [9], in test [10], in test [20], in test [11] and in test [12] was “inactive” in each case. Besides, the Potency result in test [13], in test [16], in test [18] and in test [19] was “inactive” in each case.

Take `O=c1[nH]nc(-c2ccc([N+](=O)[O-])o2)o1`: the Potency result in test [1], in [2], in test [3], in test [4], in test [5] and in test [6] was “inactive” throughout. Also, the Potency result in [7], in test [8], in test [9], in [10], in test [20] and in test [11] was “inactive” each time. Besides, the Potency entry in test [12], in test [16] and in [18] was “inactive” in each case.

Turning to `C[C@@]12CCC[C@H]1[C@@H]1CC[C@H]3C[C@@H](O)CC[C@]3(C)[C@H]1CC2`, the Potency entry in test [1], in [2], in [3], in [4], in [5] and in [6] was “inactive” each time. For the same compound, the Potency result in [7], in test [8], in test [9], in [10], in test [20] and in test [11] was “inactive” throughout. Moreover, the Potency result in test [12], in test [13], in [14], in test [17], in [18] and in [19] was “inactive” in each case.

For `O=C(O)COc1nn(Cc2ccccc2)c2ccccc12`, the Potency entry in test [1], in test [2], in [3], in [4], in test [5] and in test [6] was “inactive” each time. Further, the Potency entry in [7], in [8], in test [9], in test [10], in [20] and in [12] was “inactive” each time. For the same compound, the Potency entry in test [13], in [16], in [17], in test [18] and in [19] was “inactive” in each case.

With `O=C(CS(=O)Cc1ccco1)NC/C=C\COc1cc(CN2CCCCC2)ccn1` (stereo not given), the Potency result in test [1], in test [2], in [3], in test [4], in [5] and in test [6] was “inactive” each time. In addition, the Potency result in test [7], in [8], in [9], in test [10], in [20] and in [11] was “inactive” throughout. Besides, the Potency result in test [12], in [13], in [15], in test [16], in test [17] and in test [18] was “inactive” in each case. The Potency entry in [19] was “inactive”.
